Assay results as given in PubChem BioAssay (EPA / NIEHS).
Active and inactive are the calls of the source. Rule for the calls: active = hit-call score of the fitted dose curve at least 0.9, where 1 is the maximum; inactive = score below 0.9.

How the values were obtained:
[1] = ATG_PXRE_CIS: Attagene CIS-FACTORIAL HepG2 Assay for human Pregnane X Receptor Element (PXRE) (AID 2282957); conditions: HepG2 Attagene CIS-FACTORIAL PXRE reporter, mRNA; actives raise or lower the signal
Summary of the method: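 Bidirectional activity, baselined to DMSO, derived from reporter mRNA fluorescence (RT-PCR plus capillary electrophoresis) in HepG2 cells bearing cis-promoter reporter units, 24 h exposure.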

[2] = ATG_PPRE_CIS: Attagene CIS-FACTORIAL HepG2 Assay for human Peroxisome Proliferator-activated Response Element (PPRE) (AID 2282958); conditions: HepG2 PPRE cis-element reporter, Attagene transcription factor profiling; actives raise or lower the signal
Summary of the method: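 Endogenous PPRE-driven transcription is measured in HepG2 cells carrying transfected multi-reporter constructs. Reporter transcripts are quantified by RT-PCR, HpaI digestion and capillary electrophoresis 24 h after dosing. DMSO baseline, bidirectional fit.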

[3] = ATG_RORE_CIS: Attagene CIS-FACTORIAL HepG2 Assay for human RAR-related Orphan Receptor Element (RORE) (AID 2282959); conditions: HepG2 Attagene cis-factorial RORE reporter, mRNA; actives raise or lower the signal
Summary of the method: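 RORE reporter transcripts reflecting endogenous factor activity were read after 24 h compound exposure of transfected HepG2 cells, using reverse transcription, PCR, fluorescent labelling and capillary electrophoresis sizing. Gain or loss fitted against DMSO.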

[4] = ATG_Sox_CIS: Attagene CIS-FACTORIAL HepG2 Assay for human SRY-box transcription factor (SOX) (AID 2282960); conditions: HepG2 Attagene cis-factorial SOX reporter, mRNA; actives raise or lower the signal
Summary of the method: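 Reporter transcripts, measured by RT-PCR and capillary electrophoresis of labelled fragments, report endogenous SOX transcription factor activity. Transiently transfected human HepG2 cells receive chemical for 24 h; changes in either direction are fitted relative to DMSO.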

[5] = target: Transcription factor Sp1 (Homo sapiens) (UniProt P08047); test: ATG_Sp1_CIS: Attagene CIS-FACTORIAL HepG2 Assay for human Specificity Protein 1 (Sp1) (AID 2282961); conditions: HepG2 Sp1 cis-reporter transcription, actives raise or lower the signal
Summary of the method: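 Read-out is reporter transcript level, measured by RT-PCR and fluorescent capillary electrophoresis after 24 h chemical treatment. System: transiently transfected HepG2 cells reporting endogenous transcription factor activity; gain or loss fitted against DMSO baseline.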

[6] = ATG_SREBP_CIS: Attagene CIS-FACTORIAL HepG2 Assay for human Sterol Regulatory Element Binding (SREBP) (AID 2282962); conditions: HepG2 Attagene cis-factorial SREBP reporter, mRNA; actives raise or lower the signal
Summary of the method: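 Endogenous SREBP activity read as cis-element-driven reporter transcript in transiently transfected HepG2, 24 h post-dosing; quantified via RT-PCR plus capillary electrophoresis of fluorescent fragments. Gain or loss of signal fitted relative to DMSO baseline.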

[7] = target: Signal transducer and activator of transcription 3 (Homo sapiens) (UniProt P40763); test: ATG_STAT3_CIS: Attagene CIS-FACTORIAL HepG2 Assay for human Signal Transducer and Activator of Transcription 3 (STAT3) (AID 2282963); conditions: HepG2, Attagene cis-factorial STAT3 reporter transcription; actives raise or lower the signal
Summary of the method: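 Cis-factorial format: endogenous transcription factors in HepG2 drive transfected reporter units. After 24 h treatment, reporter RNA was reverse-transcribed, amplified, FAM-labelled and HpaI-digested before CE analysis; activity scored in both directions against DMSO.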

[8] = ATG_TA_CIS: Attagene CIS-FACTORIAL HepG2 Assay for human TA Basal Promoter (AID 2282964); conditions: HepG2 Attagene CIS-factorial TA basal promoter reporter; actives raise or lower the signal
Summary of the method: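 Transfected HepG2, 24 h compound exposure; RNA → RT-PCR → FAM primer extension → HpaI cut → CE fluorescence. Gain/loss-of-signal fitted against DMSO negative control. Background-control readout.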

[9] = ATG_TCF_b_cat_CIS: Attagene CIS-FACTORIAL HepG2 Assay for human T-Cell-Factor with beta-catenin (TCF/b-cat) (AID 2282965); conditions: HepG2 TCF/beta-catenin cis-reporter transcription, actives raise or lower the signal
Summary of the method: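 Endogenous TCF/LEF activity read as reporter transcript level via RT-PCR and capillary electrophoresis fluorescence in transfected HepG2, 24 h exposure; gain or loss of signal fitted against DMSO controls.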

[10] = ATG_TAL_CIS: Attagene CIS-FACTORIAL HepG2 Assay for human TAL Basal Promoter (AID 2282966); conditions: HepG2 Attagene cis-factorial TAL promoter reporter; actives raise or lower the signal;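 note: background control endpoint measuring basal TAL promoter reporter mRNA not a specific factor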
Summary of the method: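 Human hepatoma HepG2 cells, transfected with promoter-regulated reporter units, were treated 24 h. Reporter transcript levels, measured through RT-PCR and capillary electrophoresis, were fitted for gain or loss relative to DMSO.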

Signal transducer and activator of transcription 3 (Homo sapiens), sequence (P40763 whole entry, looked up): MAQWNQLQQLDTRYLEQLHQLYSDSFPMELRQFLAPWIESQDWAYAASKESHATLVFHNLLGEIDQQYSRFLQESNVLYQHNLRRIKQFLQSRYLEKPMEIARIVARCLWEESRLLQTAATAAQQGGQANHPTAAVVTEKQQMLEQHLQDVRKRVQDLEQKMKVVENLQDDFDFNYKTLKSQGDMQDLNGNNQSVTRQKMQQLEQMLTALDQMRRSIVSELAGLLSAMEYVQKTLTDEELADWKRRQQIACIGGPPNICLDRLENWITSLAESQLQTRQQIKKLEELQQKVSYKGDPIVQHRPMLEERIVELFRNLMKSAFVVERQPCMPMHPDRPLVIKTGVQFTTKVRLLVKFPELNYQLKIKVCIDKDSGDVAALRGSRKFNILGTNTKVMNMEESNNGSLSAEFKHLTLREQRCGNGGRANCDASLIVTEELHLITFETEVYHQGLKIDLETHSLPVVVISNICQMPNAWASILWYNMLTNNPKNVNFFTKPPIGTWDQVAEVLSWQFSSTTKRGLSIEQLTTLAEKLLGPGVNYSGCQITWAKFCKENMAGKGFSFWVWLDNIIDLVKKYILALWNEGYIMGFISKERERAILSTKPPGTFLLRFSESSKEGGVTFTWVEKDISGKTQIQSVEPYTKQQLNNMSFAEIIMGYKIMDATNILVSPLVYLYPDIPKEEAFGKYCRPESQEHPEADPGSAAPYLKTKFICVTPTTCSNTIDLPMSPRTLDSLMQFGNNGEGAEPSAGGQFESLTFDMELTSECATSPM
Transcription factor Sp1 (Homo sapiens), sequence (P08047 whole entry, looked up): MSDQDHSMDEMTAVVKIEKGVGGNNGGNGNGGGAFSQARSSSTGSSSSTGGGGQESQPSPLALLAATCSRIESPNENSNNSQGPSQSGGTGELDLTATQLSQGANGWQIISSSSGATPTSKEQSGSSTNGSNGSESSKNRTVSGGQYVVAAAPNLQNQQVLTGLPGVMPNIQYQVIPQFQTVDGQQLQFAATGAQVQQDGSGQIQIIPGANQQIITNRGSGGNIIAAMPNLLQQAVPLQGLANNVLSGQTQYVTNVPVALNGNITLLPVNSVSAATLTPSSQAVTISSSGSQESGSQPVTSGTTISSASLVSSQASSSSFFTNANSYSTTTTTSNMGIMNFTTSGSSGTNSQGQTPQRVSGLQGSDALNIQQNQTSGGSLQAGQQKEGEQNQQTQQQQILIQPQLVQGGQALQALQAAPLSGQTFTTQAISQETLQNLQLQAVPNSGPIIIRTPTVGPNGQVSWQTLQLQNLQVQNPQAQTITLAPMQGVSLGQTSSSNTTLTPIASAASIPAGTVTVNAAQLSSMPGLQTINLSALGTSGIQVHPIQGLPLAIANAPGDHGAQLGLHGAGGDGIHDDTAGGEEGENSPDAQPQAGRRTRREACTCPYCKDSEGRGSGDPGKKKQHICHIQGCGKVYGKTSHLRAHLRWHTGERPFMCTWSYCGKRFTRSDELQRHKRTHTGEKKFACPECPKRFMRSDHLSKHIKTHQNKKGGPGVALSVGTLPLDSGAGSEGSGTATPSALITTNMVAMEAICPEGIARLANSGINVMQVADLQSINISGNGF

Compound | AC50 [1] | AC50 [2] | outcome [3] | outcome [4] | outcome [5] | outcome [6] | outcome [7] | outcome [8] | outcome [9] | outcome [10] | outcome [1] | outcome [2] | AC50 [4] | AC50 [5] | AC50 [6] | AC50 [9] | AC50 [3] | AC50 [8]
C=Cc1ccc(O)c(OC)c1 | 26.6 µM (active) | 13 µM (active) | inactive | inactive | inactive | inactive | inactive | inactive | inactive | inactive |  |  |  |  |  |  |  | 
CC[N+](CC)(CC)Cc1ccccc1 |  |  | inactive | inactive | inactive | inactive | inactive |  | inactive | inactive | inactive | inactive |  |  |  |  |  | 
OCCN1CN(CCO)CN(CCO)C1 | 30 µM (active) |  | inactive |  |  | inactive | inactive |  | inactive | inactive |  | inactive | 150 µM (active) | 144 µM (active) |  |  |  | 
c1ccc2c(c1)CCC2 |  |  | inactive | inactive | inactive | inactive | inactive |  | inactive | inactive | inactive | inactive |  |  |  |  |  | 
CN(CCO)S(=O)(=O)C(F)(F)C(F)(F)C(F)(F)C(F)(F)C(F)(F)C(F)(F)C(F)(F)C(F)(F)F |  |  | inactive | inactive | inactive | inactive | inactive |  | inactive | inactive | inactive | inactive |  |  |  |  |  | 
Brc1ccc(Oc2ccc(Br)cc2Br)cc1 |  |  | inactive | inactive | inactive | inactive | inactive |  | inactive | inactive | inactive | inactive |  |  |  |  |  | 
FC(F)(F)C1(F)C(F)(F)C(F)(F)C(F)(F)C1(F)F |  |  | inactive | inactive | inactive | inactive | inactive |  | inactive | inactive | inactive | inactive |  |  |  |  |  | 
CCCCCCCCC1CCC(=O)O1 (stereo not drawn) |  |  | inactive | inactive | inactive | inactive | inactive | inactive | inactive | inactive | inactive | inactive |  |  |  |  |  | 
CCCCCCCCC(C)=O |  |  | inactive | inactive | inactive | inactive | inactive |  | inactive | inactive | inactive | inactive |  |  |  |  |  | 
C/C=C/C(=O)C1=C(C)CCCC1(C)C | 2.03 µM (active) |  | inactive |  |  |  | inactive | inactive |  | inactive |  | inactive | 46.1 µM (active) | 35.4 µM (active) | 44.9 µM (active) | 62.7 µM (active) |  | 
CC1=CC(=O)c2ccccc2C1=O | 11.1 µM (active) |  | inactive | inactive | inactive | inactive | inactive | inactive | inactive | inactive |  | inactive |  |  |  |  |  | 
CC(=O)CC(C)C |  |  | inactive | inactive | inactive | inactive | inactive |  | inactive | inactive | inactive | inactive |  |  |  |  |  | 
Cc1cncc(C)c1 |  |  | inactive | inactive | inactive | inactive | inactive | inactive | inactive | inactive | inactive | inactive |  |  |  |  |  | 
O=CC(F)(F)C(F)(F)C(F)(F)F |  |  | inactive | inactive | inactive | inactive | inactive |  | inactive | inactive | inactive | inactive |  |  |  |  |  | 
CCCCCCCCCCCC(=O)NCCCN(C)C | 5.26 µM (active) |  |  | inactive | inactive |  | inactive |  |  | inactive |  | inactive |  |  | 8.13 µM (active) | 17.5 µM (active) | 21.3 µM (active) | 18.9 µM (active)
CC(C)(O)C(=O)c1ccccc1 | 36.2 µM (active) |  | inactive | inactive | inactive | inactive | inactive | inactive | inactive | inactive |  | inactive |  |  |  |  |  | 
Cc1ccc(C(=O)c2ccccc2)cc1 | 30.4 µM (active) |  | inactive | inactive | inactive | inactive | inactive |  | inactive | inactive |  | inactive |  |  |  |  |  | 
C=CC(=O)OCCC(F)(F)C(F)(F)C(F)(F)C(F)(F)C(F)(F)C(F)(F)C(F)(F)C(F)(F)F |  |  | inactive | inactive | inactive | inactive | inactive |  | inactive | inactive | inactive | inactive |  |  |  |  |  | 
C=CC(F)(F)C(F)(F)C(F)(F)C(F)(F)F |  |  | inactive | inactive | inactive | inactive | inactive | inactive | inactive | inactive | inactive | inactive |  |  |  |  |  | 
Oc1c(Cl)ccc(Cl)c1Cl | 49.8 µM (active) | 40.4 µM (active) | inactive | inactive | inactive | inactive | inactive |  | inactive | inactive |  |  |  |  |  |  |  | 
